The supplement of paper PMC10849652
The full data set covers some 8,800 targets. This sample favours those with a hit. About 0.5% of all pairs of compound and target were hits.

Columns and labels:
Assay in all cases: log2 fold change, soluble protein after heating vs DMSO (PISA); higher = thermal stabilisation; K562 lysate, 10 uM; active = over 0.2 and 3.5 SD of the protein, either way, in both replicates (recomputed)
alvocidib = compound: CN1CC[C@H](c2c(O)cc(O)c3c(=O)cc(-c4ccccc4Cl)oc23)[C@H](O)C1 [alvocidib]
Procedure, shortened: (§1)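 Values give the log-two fold change in thermal stability against solvent controls, from duplicates. Crude K562 extract at 1 mg/mL protein, made by dounce homogenisation in PBS pH 7.4 with 1 mM MgCl2, was treated with 10 μM compound for 30 min. After 3 min heating across 48°C-58°C, aliquots were pooled, adjusted to 0.5% NP-40 at 4°C and centrifuged at 21,000xg for 90 min. The supernatant was measured by TMTpro 16plex LC-MS/MS with channel sums equalised.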

Tubastatin A = compound: CN1CCc2c(c3ccccc3n2Cc2ccc(C(=O)NO)cc2)C1 [Tubastatin A]
Procedure, shortened: as §1

[1] = compound: CNC(=O)C1=CC=CC=C1NC2=NC(=NC=C2Cl)NC3=C(C=C(C=C3)N4CCOCC4)OC
Procedure, shortened: as §1

defactinib = compound: CNC(=O)c1ccc(Nc2ncc(C(F)(F)F)c(NCc3nccnc3N(C)S(C)(=O)=O)n2)cc1 [defactinib]
Procedure, shortened: as §1

[2] = compound: CNc1nc(-c2ccc3c(N)n[nH]c3c2)cc(N2C[C@@H](C(=O)NC3CCCCC3)CC[C@H]2C)n1
Procedure, shortened: as §1

encorafenib = compound: COC(=O)N[C@@H](C)CNc1nccc(-c2cn(C(C)C)nc2-c2cc(Cl)cc(NS(C)(=O)=O)c2F)n1 [encorafenib]
Procedure, shortened: as §1

[3] = compound: COC(=O)[C@H](CCSC)NC(=O)C1=C(C=C(C=C1)NC[C@H](CS)N)C2=CC=CC=C2
Procedure, shortened: as §1

alisertib = compound: COc1cc(Nc2ncc3c(n2)-c2ccc(Cl)cc2C(c2c(F)cccc2OC)=NC3)ccc1C(=O)O [alisertib]
Procedure, shortened: as §1

[4] = compound: COc1cc2nc(-c3cc(F)ccc3O)nc(N[C@@H]3CNC[C@H]3C(C)(C)O)c2cc1OC
Procedure, shortened: as §1

gefitinib = compound: COc1cc2ncnc(Nc3ccc(F)c(Cl)c3)c2cc1OCCCN1CCOCC1 [gefitinib]
Procedure, shortened: as §1

lapatinib = compound: CS(=O)(=O)CCNCc1ccc(-c2ccc3ncnc(Nc4ccc(OCc5cccc(F)c5)c(Cl)c4)c3c2)o1 [lapatinib]
Procedure, shortened: as §1

pictilisib = compound: CS(=O)(=O)N1CCN(Cc2cc3nc(-c4cccc5[nH]ncc45)nc(N4CCOCC4)c3s2)CC1 [pictilisib]
Procedure, shortened: as §1

crizotinib = compound: C[C@@H](Oc1cc(-c2cnn(C3CCNCC3)c2)cnc1N)c1c(Cl)ccc(F)c1Cl [crizotinib]
Procedure, shortened: as §1

[5] = compound: C[C@H](C1=CC=C(C=C1)C(=O)NC2=C3C=CNC3=NC=C2)N
Procedure, shortened: as §1

duvelisib = compound: C[C@H](Nc1ncnc2nc[nH]c12)c1cc2cccc(Cl)c2c(=O)n1-c1ccccc1 [duvelisib]
Procedure, shortened: as §1

gandotinib = compound: Cc1cc(Nc2cc(CN3CCOCC3)c3nc(C)c(Cc4ccc(Cl)cc4F)n3n2)n[nH]1 [gandotinib]
Procedure, shortened: as §1

tozasertib = compound: Cc1cc(Nc2cc(N3CCN(C)CC3)nc(Sc3ccc(NC(=O)C4CC4)cc3)n2)n[nH]1 [tozasertib]
Procedure, shortened: as §1

doramapimod = compound: Cc1ccc(-n2nc(C(C)(C)C)cc2NC(=O)Nc2ccc(OCCN3CCOCC3)c3ccccc23)cc1 [doramapimod]
Procedure, shortened: as §1

bafetinib = compound: Cc1ccc(NC(=O)c2ccc(CN3CC[C@H](N(C)C)C3)c(C(F)(F)F)c2)cc1Nc1nccc(-c2cncnc2)n1 [bafetinib]
Procedure, shortened: as §1

[6] = compound: Cc1cccc(CC(=O)N2CCc3c2ccc(-c2cn(C)c4ncnc(N)c24)c3F)n1
Procedure, shortened: as §1

Measured: log2 fold change

ORC3 isoform 2 (UniProt Q9UBD5)
Chain of UniProt Q9UBD5 (Q9UBD5 whole entry, looked up): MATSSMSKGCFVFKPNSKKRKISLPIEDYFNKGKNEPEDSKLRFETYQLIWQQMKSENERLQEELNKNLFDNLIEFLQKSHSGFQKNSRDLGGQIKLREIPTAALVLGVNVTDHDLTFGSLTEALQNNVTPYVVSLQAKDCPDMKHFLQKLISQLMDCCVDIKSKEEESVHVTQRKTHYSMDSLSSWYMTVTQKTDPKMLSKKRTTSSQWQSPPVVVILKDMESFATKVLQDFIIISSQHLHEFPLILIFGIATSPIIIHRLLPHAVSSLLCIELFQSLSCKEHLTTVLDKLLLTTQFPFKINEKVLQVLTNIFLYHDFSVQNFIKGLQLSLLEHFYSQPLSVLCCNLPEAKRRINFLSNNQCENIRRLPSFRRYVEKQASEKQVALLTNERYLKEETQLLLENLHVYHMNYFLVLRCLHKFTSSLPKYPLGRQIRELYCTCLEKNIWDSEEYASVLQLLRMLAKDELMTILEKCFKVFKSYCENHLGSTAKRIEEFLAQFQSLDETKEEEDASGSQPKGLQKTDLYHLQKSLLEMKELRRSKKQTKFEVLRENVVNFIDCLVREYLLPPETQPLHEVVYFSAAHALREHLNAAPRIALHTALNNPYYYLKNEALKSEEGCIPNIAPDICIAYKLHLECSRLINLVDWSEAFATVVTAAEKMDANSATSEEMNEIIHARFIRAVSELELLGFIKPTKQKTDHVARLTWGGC
inactive: alvocidib 0.006 | Tubastatin A -0.155 | [1] 0.007 | defactinib 0.022 | [2] 0.035 | encorafenib 0.02 | [3] 0.15 | alisertib 0.001 | [4] -0.009 | gefitinib -0.019 | lapatinib -0.014 | pictilisib -0.011 | crizotinib -0.119 | [5] -0.008 | duvelisib -0.025 | gandotinib -0.097 | tozasertib -0.024 | doramapimod -0.009 | bafetinib -0.046 | [6] 0.001

ORC5 (UniProt O43913)
Chain of UniProt O43913 (O43913 whole entry, looked up): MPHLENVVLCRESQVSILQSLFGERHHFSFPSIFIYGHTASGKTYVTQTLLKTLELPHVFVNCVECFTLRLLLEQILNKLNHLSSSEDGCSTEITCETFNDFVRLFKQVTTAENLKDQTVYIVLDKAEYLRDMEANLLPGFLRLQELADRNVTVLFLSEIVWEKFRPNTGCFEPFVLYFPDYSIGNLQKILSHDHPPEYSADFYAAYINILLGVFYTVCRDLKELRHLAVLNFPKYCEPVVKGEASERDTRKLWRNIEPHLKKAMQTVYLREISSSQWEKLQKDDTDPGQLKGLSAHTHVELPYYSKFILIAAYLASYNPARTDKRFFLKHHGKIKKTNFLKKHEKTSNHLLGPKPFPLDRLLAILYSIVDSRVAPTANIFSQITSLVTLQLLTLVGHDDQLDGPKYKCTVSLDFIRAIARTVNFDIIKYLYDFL
inactive: alvocidib 0.001 | Tubastatin A -0.163 | [1] 0.001 | defactinib 0.062 | [2] -0.008 | encorafenib 0.049 | [3] 0.165 | alisertib -0.004 | [4] 0.006 | gefitinib -0.011 | lapatinib -0.014 | pictilisib -0.049 | crizotinib -0.137 | [5] -0.009 | duvelisib -0.016 | gandotinib -0.113 | tozasertib -0.023 | doramapimod 0.027 | bafetinib -0.069 | [6] 0.045

NUB1 (UniProt Q9Y5A7)
inactive: alvocidib 0.033 | Tubastatin A -0.095 | [1] 0.037 | defactinib -0.007 | [2] 0.014 | encorafenib 0.022 | [3] 0.038 | alisertib -0.012 | [4] -0.004 | gefitinib -0.049 | lapatinib -0.002 | pictilisib -0.022 | crizotinib 0.012 | [5] 0.009 | duvelisib -0.004 | gandotinib 0.011 | tozasertib 0.027 | doramapimod -0.023 | bafetinib -0.047 | [6] -0.002

OAT (UniProt P04181)
Chain of UniProt P04181 (P04181 whole entry, looked up): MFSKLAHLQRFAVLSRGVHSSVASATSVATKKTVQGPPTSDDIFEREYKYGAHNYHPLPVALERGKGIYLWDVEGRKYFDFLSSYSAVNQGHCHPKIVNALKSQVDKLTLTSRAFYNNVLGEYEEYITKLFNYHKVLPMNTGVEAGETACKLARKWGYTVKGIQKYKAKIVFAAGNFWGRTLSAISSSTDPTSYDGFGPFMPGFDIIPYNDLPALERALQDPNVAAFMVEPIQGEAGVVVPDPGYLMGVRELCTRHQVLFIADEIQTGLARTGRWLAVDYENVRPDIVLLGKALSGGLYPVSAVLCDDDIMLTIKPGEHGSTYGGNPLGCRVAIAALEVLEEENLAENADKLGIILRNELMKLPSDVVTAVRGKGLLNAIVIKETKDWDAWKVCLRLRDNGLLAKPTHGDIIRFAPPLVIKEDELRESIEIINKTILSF
inactive: alvocidib -0.023 | Tubastatin A -0.016 | [1] -0.03 | defactinib -0.016 | [2] -0.023 | encorafenib -0.022 | [3] 0.091 | alisertib 0.036 | [4] 0.006 | gefitinib 0.008 | lapatinib -0.02 | pictilisib 0.021 | crizotinib -0.034 | [5] -0.066 | duvelisib -0.025 | gandotinib 0.063 | tozasertib 0.01 | doramapimod -0.029 | bafetinib 0 | [6] 0.044

NCOR2 (UniProt C9J0Q5)
inactive: alvocidib 0.024 | Tubastatin A -0.035 | [1] -0.013 | defactinib 0.045 | [2] -0.001 | encorafenib -0.002 | [3] 0.006 | alisertib 0.036 | [4] 0.017 | gefitinib 0.049 | lapatinib 0.063 | pictilisib -0.028 | crizotinib 0.116 | [5] 0.018 | duvelisib -0.014 | gandotinib -0.055 | tozasertib 0.011 | doramapimod -0.052 | bafetinib 0.079 | [6] -0.07

PANK4 (UniProt Q9NVE7)
inactive: alvocidib -0.009 | Tubastatin A -0.117 | [1] 0.018 | defactinib 0.01 | [2] 0.019 | encorafenib -0.011 | alisertib -0.028 | [4] 0.013 | gefitinib -0.017 | lapatinib -0.019 | pictilisib -0.037 | crizotinib -0.052 | [5] -0.049 | duvelisib -0.009 | gandotinib 0.125 | tozasertib 0.001 | doramapimod -0.001 | bafetinib -0.06 | [6] 0.022
active: [3] 0.498

OSGEP (UniProt Q9NPF4)
Chain of UniProt Q9NPF4 (Q9NPF4 whole entry, looked up): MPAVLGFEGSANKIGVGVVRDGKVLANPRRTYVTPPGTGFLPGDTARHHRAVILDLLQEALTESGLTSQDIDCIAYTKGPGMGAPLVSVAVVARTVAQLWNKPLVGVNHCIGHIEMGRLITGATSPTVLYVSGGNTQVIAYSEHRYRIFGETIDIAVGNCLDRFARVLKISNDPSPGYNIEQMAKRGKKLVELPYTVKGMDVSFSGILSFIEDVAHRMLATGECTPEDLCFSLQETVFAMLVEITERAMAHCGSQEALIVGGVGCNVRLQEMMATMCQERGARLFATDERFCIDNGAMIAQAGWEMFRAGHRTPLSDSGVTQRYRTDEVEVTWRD
inactive: alvocidib -0.062 | Tubastatin A 0 | [1] -0.047 | defactinib 0 | [2] 0.03 | encorafenib -0.008 | [3] 0.016 | alisertib 0.045 | [4] 0.007 | gefitinib -0.032 | lapatinib -0.011 | pictilisib -0.025 | crizotinib -0.006 | [5] -0.07 | duvelisib -0.037 | gandotinib -0.024 | tozasertib 0.043 | doramapimod -0.035 | bafetinib -0.008 | [6] 0.033

NACC1 (UniProt Q96RE7)
Chain of UniProt Q96RE7 (Q96RE7 whole entry, looked up): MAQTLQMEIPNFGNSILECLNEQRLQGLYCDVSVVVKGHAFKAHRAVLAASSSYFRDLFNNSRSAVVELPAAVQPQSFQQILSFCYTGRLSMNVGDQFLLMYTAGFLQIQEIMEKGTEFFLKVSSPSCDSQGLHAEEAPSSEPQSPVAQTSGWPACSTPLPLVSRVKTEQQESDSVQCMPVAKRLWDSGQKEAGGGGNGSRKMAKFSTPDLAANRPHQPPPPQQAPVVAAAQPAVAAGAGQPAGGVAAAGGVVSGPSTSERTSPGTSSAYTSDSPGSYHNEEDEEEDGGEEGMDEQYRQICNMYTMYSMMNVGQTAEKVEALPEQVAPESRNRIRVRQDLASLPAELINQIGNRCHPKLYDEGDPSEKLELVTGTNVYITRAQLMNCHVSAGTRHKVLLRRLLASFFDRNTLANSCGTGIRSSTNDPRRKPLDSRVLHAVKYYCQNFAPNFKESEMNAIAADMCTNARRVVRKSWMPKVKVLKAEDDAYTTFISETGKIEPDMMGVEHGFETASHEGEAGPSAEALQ
inactive: alvocidib -0.02 | Tubastatin A -0.086 | [1] 0.002 | defactinib -0.01 | [2] 0.016 | encorafenib 0.022 | [3] 0.024 | alisertib 0.018 | [4] -0.012 | gefitinib -0.019 | lapatinib -0.032 | pictilisib 0.034 | crizotinib 0.01 | [5] -0.066 | duvelisib -0.002 | gandotinib 0.006 | tozasertib -0.015 | doramapimod -0.011 | bafetinib -0.078 | [6] 0.044

MRPS31 (UniProt Q92665)
inactive: alvocidib -0.023 | Tubastatin A 0.002 | [1] -0.029 | defactinib 0.024 | [2] 0.018 | encorafenib 0.006 | [3] -0.02 | alisertib 0.007 | [4] -0.017 | gefitinib -0.014 | lapatinib 0.012 | pictilisib 0.012 | crizotinib -0.02 | [5] -0.002 | duvelisib -0.015 | gandotinib -0.006 | tozasertib 0.033 | doramapimod 0.047 | bafetinib -0.009 | [6] 0.051

NOA1 (UniProt Q8NC60)
Chain of UniProt Q8NC60 (Q8NC60 whole entry, looked up): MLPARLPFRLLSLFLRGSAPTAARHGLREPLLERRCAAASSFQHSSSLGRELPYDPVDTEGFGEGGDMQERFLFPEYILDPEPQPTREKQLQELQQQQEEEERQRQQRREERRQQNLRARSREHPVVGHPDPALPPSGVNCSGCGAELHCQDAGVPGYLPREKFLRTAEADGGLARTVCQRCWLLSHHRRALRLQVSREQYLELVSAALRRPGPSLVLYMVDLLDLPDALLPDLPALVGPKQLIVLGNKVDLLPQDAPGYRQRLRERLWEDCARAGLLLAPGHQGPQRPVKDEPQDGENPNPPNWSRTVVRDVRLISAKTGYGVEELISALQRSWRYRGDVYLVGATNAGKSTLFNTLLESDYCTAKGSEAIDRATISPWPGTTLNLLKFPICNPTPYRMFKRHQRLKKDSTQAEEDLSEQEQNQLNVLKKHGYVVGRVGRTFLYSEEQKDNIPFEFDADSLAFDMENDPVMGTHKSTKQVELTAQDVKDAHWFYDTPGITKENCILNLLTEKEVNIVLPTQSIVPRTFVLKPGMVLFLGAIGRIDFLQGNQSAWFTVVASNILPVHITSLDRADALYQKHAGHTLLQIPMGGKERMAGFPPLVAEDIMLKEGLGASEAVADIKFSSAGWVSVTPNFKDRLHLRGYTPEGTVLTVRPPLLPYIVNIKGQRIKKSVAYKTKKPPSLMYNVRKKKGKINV
inactive: alvocidib -0.016 | Tubastatin A -0.11 | [1] 0.063 | defactinib -0.076 | [2] 0.063 | encorafenib -0.049 | [3] -0.023 | alisertib 0.039 | [4] 0.023 | gefitinib -0.042 | lapatinib -0.043 | pictilisib 0.032 | crizotinib -0.052 | [5] -0.282 | duvelisib 0.014 | gandotinib 0.039 | tozasertib -0.034 | doramapimod 0.021 | bafetinib -0.221 | [6] 0.167

NIPBL (UniProt Q6KC79)
inactive: alvocidib -0.008 | Tubastatin A -0.183 | [1] -0.04 | defactinib 0.006 | [2] 0 | encorafenib 0.008 | [3] 0.09 | alisertib -0.066 | [4] 0.035 | gefitinib 0.027 | lapatinib -0.03 | pictilisib -0.081 | crizotinib -0.034 | [5] 0.039 | duvelisib 0 | gandotinib -0.094 | tozasertib -0.005 | doramapimod 0.033 | bafetinib 0.001 | [6] 0.016

MYO1C (UniProt O00159)
inactive: alvocidib 0.029 | Tubastatin A -0.114 | [1] -0.057 | defactinib 0.052 | [2] -0.045 | encorafenib 0.076 | [3] 0.049 | alisertib 0.008 | [4] 0.01 | gefitinib -0.02 | lapatinib -0.078 | pictilisib 0.007 | crizotinib -0.09 | [5] 0.027 | duvelisib 0.075 | gandotinib -0.036 | tozasertib 0.014 | doramapimod 0.065 | bafetinib 0.068 | [6] -0.023

OARD1 (UniProt Q9Y530)
Chain of UniProt Q9Y530 (Q9Y530 whole entry, looked up): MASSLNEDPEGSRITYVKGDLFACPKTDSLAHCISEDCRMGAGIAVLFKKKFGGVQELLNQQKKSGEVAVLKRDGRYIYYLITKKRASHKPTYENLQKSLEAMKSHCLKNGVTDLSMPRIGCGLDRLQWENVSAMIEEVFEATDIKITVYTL
inactive: alvocidib -0.003 | Tubastatin A -0.097 | [1] 0 | defactinib 0.037 | [2] -0.11 | encorafenib 0.011 | [3] 0.018 | alisertib 0.011 | [4] 0.028 | gefitinib -0.014 | lapatinib -0.001 | pictilisib -0.011 | crizotinib -0.003 | [5] -0.022 | duvelisib -0.015 | gandotinib -0.012 | tozasertib 0.042 | doramapimod 0.035 | bafetinib -0.023 | [6] 0.037

OGFOD2 (UniProt Q6N063)
active: [3] 0.223
inactive: alvocidib 0.029 | Tubastatin A 0.033 | [1] 0.059 | defactinib 0.015 | [2] -0.125 | encorafenib -0.054 | alisertib 0.009 | [4] -0.014 | gefitinib -0.065 | lapatinib 0.034 | pictilisib -0.031 | crizotinib -0.017 | [5] -0.029 | duvelisib 0.045 | gandotinib -0.016 | tozasertib 0.019 | doramapimod -0.013 | bafetinib -0.09 | [6] 0.032

NEK9 (UniProt Q8TD19)
Chain of UniProt Q8TD19 (Q8TD19 whole entry, looked up): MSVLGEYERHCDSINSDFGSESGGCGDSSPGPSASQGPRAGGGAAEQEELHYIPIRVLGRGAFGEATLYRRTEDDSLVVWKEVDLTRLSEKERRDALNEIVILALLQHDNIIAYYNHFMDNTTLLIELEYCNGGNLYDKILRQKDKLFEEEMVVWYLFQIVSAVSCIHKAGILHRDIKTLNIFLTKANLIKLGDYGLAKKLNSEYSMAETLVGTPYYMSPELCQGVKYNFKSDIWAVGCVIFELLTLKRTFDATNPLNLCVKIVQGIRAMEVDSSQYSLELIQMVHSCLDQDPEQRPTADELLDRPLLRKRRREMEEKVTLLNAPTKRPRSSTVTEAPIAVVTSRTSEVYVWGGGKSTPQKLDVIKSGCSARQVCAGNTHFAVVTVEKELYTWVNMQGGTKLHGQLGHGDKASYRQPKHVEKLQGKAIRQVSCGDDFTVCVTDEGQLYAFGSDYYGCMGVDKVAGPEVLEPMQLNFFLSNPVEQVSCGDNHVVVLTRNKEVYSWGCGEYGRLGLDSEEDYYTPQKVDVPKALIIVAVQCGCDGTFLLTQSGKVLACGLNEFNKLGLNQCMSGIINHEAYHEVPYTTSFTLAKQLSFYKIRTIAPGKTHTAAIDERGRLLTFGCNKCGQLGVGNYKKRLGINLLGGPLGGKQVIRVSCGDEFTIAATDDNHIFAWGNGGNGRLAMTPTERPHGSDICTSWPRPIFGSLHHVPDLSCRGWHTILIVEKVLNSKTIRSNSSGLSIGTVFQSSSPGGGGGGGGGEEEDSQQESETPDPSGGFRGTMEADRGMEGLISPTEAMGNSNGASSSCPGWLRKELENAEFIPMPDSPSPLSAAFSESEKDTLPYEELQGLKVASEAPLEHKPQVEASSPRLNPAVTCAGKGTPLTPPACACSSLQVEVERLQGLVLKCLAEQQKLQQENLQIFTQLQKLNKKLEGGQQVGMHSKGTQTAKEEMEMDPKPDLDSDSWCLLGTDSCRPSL
inactive: alvocidib -0.062 | Tubastatin A -0.062 | [1] 0.193 | defactinib 0.08 | [2] -0.009 | encorafenib -0.018 | [3] -0.008 | alisertib -0.048 | [4] -0.01 | gefitinib -0.039 | lapatinib -0.013 | pictilisib 0.039 | crizotinib 0.057 | [5] -0.092 | duvelisib 0.006 | gandotinib 0.108 | tozasertib 0.025 | doramapimod -0.033 | bafetinib 0.014 | [6] 0.019

ORC2 (UniProt Q13416)
Chain of UniProt Q13416 (Q13416 whole entry, looked up): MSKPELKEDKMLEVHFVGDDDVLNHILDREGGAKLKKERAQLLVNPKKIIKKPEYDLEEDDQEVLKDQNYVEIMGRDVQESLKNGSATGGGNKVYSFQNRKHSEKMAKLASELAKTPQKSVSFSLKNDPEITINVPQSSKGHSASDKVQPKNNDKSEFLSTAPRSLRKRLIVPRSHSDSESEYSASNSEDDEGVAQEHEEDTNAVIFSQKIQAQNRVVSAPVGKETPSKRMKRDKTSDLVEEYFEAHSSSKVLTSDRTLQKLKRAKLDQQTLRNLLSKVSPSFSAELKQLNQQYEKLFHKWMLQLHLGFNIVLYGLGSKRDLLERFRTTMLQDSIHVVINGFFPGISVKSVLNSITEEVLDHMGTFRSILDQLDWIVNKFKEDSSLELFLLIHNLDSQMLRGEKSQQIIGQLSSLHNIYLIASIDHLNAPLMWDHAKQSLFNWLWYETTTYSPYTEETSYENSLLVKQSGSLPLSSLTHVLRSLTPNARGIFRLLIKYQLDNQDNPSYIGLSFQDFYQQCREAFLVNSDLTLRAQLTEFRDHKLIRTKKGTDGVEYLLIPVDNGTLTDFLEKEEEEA
inactive: alvocidib 0.034 | Tubastatin A -0.161 | [1] 0.038 | defactinib 0.034 | [2] -0.008 | encorafenib 0.018 | [3] 0.094 | alisertib 0.012 | [4] -0.002 | gefitinib -0.011 | lapatinib 0.016 | pictilisib -0.049 | crizotinib -0.074 | [5] 0.063 | duvelisib -0.068 | gandotinib -0.087 | tozasertib -0.017 | doramapimod -0.007 | bafetinib -0.034 | [6] 0.011
